The campaign covered roughly 5,500 compounds. About 2,000 (36%) were called active. Roughly 18% stayed inconclusive and do not appear here. Rule as the data show it: active = normalized growth mostly below about 0.91 (no sharp cut-off); inconclusive = no clear call, values can overlap the other calls; inactive = mostly above about 0.92. Some of the results follow.
Assay: chemical genetic growth profiling, strain panel (AID 1159580);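 also: tested at 20 µM; growth read once vehicle control cultures reached saturation at 30 °C; 1 = growth at the plate median or of vehicle wells; lower values mean less growth of the strain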
Settings: growth OD
[1] = S. cerevisiae deletion strains, locus YDR150W, strain NUM1, hits give low values
[2] = S. cerevisiae deletion strains, locus YGR078C, strain PAC10, hits give low values
[3] = S. cerevisiae deletion strains, locus YJR075W, strain HOC1, hits give low values
[4] = S. cerevisiae deletion strains, locus YMR263W, strain SAP30, hits give low values
[5] = S. cerevisiae deletion strains, locus YPL055C, strain LGE1, hits give low values
[6] = S. cerevisiae deletion strains, locus YDL101C, strain DUN1, hits give low values
[7] = S. cerevisiae deletion strains, locus YHR030C, strain SLT2, hits give low values

Measured: normalized growth

Nc1ncnc2c1nc(Br)n2C1OC2COP(=O)(O)O[C@@H]2C1O (stereo partly specified)
inactive: S. cerevisiae deletion strains, locus YAL040C, strain CLN3, hits give low values 0.986 | [1] 0.999 | S. cerevisiae deletion strains, locus YER002W, strain NOP16, hits give low values 0.996 | [2] 1.01 | [3] 1 | [4] 0.999 | S. cerevisiae deletion strains, locus YNL175C, strain NOP13, hits give low values 0.986 | S. cerevisiae deletion strains, locus YNL197C, strain WHI3, hits give low values 1.02 | S. cerevisiae deletion strains, locus YNL224C, strain SQS1, hits give low values 0.999 | S. cerevisiae deletion strains, locus YOR083W, strain WHI5 (second series), hits give low values 1.02 | [5] 1.01

O/N=C\c1sccc1Oc1ccccc1
inactive: S. cerevisiae deletion strains, locus YAL013W, strain DEP1, hits give low values 0.964 | S. cerevisiae deletion strains, locus YBR229C, strain ROT2, hits give low values 0.958 | S. cerevisiae deletion strains, locus YCL061C, strain MRC1, hits give low values 0.942 | [6] 0.926 | [1] 0.953 | [2] 0.952 | [7] 0.729 | S. cerevisiae deletion strains, locus YHR087W, strain rtc3, hits give low values 1.01 | S. cerevisiae deletion strains, locus YJL187C, strain SWE1, hits give low values 1.01 | S. cerevisiae deletion strains, locus YJR043C, strain POL32, hits give low values 1 | [3] 0.978 | S. cerevisiae deletion strains, locus YLR039C, strain RIC1, hits give low values 0.954 | S. cerevisiae deletion strains, locus YLR058C, strain SHM2 (second series), hits give low values 0.997 | S. cerevisiae deletion strains, locus YLR085C, strain ARP6, hits give low values 0.911 | S. cerevisiae deletion strains, locus YLR262C, strain YPT6, hits give low values 0.931 | S. cerevisiae deletion strains, locus YML094W, strain GIM5, hits give low values 0.927 | S. cerevisiae deletion strains, locus YMR219W, strain ESC1, hits give low values 0.977 | [4] 0.968 | S. cerevisiae deletion strains, locus YNL128W, strain TEP1, hits give low values 0.98 | S. cerevisiae deletion strains, locus YNL298W, strain CLA4 (second series), hits give low values 0.962 | S. cerevisiae deletion strains, locus YNL322C, strain KRE1, hits give low values 0.988 | S. cerevisiae deletion strains, locus YNR030W, strain Alg12, hits give low values 0.932 | S. cerevisiae deletion strains, locus YOL006C, strain TOP1, hits give low values 0.795 | [5] 0.98 | S. cerevisiae deletion strains, locus YPL241C, strain CIN2, hits give low values 0.917 | S. cerevisiae deletion strains, locus YPR135W, strain CTF4, hits give low values 0.648 | S. cerevisiae strains, strain wild type, hits give low values 0.953
active: S. cerevisiae deletion strains, locus YEL061C, strain CIN8, hits give low values 0.869 | S. cerevisiae deletion strains, locus YNL153C, strain GIM3, hits give low values 0.905

Clc1ccc(N/N=C\c2sccc2Oc2ccccc2)cc1
active: S. cerevisiae deletion strains, locus YDL214C, strain PRR2, hits give low values 0.335 | S. cerevisiae deletion strains, locus YDR477W, strain SNF1, hits give low values 0.275 | S. cerevisiae deletion strains, locus YER123W, strain YCK3, hits give low values 0.184 | S. cerevisiae deletion strains, locus YER133W, strain GLC7, hits give low values 0.345 | S. cerevisiae deletion strains, locus YFR019W, strain FAB1, hits give low values 0.313 | S. cerevisiae deletion strains, locus YGR040W, strain KSS1, hits give low values 0.268 | S. cerevisiae deletion strains, locus YGR052W, strain FMP48, hits give low values 0.21 | S. cerevisiae deletion strains, locus YGR092W, strain DBF2, hits give low values 0.115 | [7] 0.125 | S. cerevisiae deletion strains, locus YHR079C, strain IRE1, hits give low values 0.474 | S. cerevisiae deletion strains, locus YHR082C, strain KSP1, hits give low values 0.361 | S. cerevisiae deletion strains, locus YHR205W, strain SCH9, hits give low values 0.43 | S. cerevisiae deletion strains, locus YJL095W, strain BCK1, hits give low values 0.125 | S. cerevisiae deletion strains, locus YJL157C, strain FAR1, hits give low values 0.316 | S. cerevisiae deletion strains, locus YJR066W, strain TOR1 (second series), hits give low values 0.423 | S. cerevisiae deletion strains, locus YJR066W, strain TOR1, hits give low values 0.241 | S. cerevisiae deletion strains, locus YKL048C, strain ELM1, hits give low values 0.468 | S. cerevisiae deletion strains, locus YKL067W, strain YNK1, hits give low values 0.303 | S. cerevisiae deletion strains, locus YKL101W, strain HSL1, hits give low values 0.353 | S. cerevisiae deletion strains, locus YKL203C, strain TOR2, hits give low values 0.34 | S. cerevisiae deletion strains, locus YLR113W, strain HOG1, hits give low values 0.275 | S. cerevisiae deletion strains, locus YLR133W, strain CKI1, hits give low values 0.28 | S. cerevisiae deletion strains, locus YLR403W, strain SFP1, hits give low values 0.242 | S. cerevisiae deletion strains, locus YML070W, strain DAK1, hits give low values 0.293 | S. cerevisiae deletion strains, locus YMR205C, strain PFK2 (second series), hits give low values 0.47 | S. cerevisiae deletion strains, locus YNL020C, strain ARK1, hits give low values 0.382 | S. cerevisiae deletion strains, locus YNL183C, strain NPR1, hits give low values 0.393 | S. cerevisiae deletion strains, locus YNL307C, strain MCK1 (second series), hits give low values 0.147 | S. cerevisiae deletion strains, locus YOL136C, strain PFK27, hits give low values 0.312 | S. cerevisiae deletion strains, locus YOR061W, strain CKA2, hits give low values 0.19 | S. cerevisiae deletion strains, locus YOR119C, strain RIO1, hits give low values 0.299 | S. cerevisiae deletion strains, locus YOR231W, strain MKK1, hits give low values 0.477 | S. cerevisiae deletion strains, locus YPL031C, strain PHO85, hits give low values 0.295 | S. cerevisiae deletion strains, locus YPL153C, strain RAD53, hits give low values 0.279 | S. cerevisiae deletion strains, locus YPL204W, strain HRR25, hits give low values 0.338 | S. cerevisiae deletion strains, locus YPL256C, strain CLN2, hits give low values 0.275
inactive: S. cerevisiae deletion strains, locus YAR019C, strain CDC15, hits give low values 0.971 | S. cerevisiae deletion strains, locus YBL105C, strain PKC1, hits give low values 0.979 | S. cerevisiae deletion strains, locus YBR135W, strain CKS1, hits give low values 0.966 | S. cerevisiae deletion strains, locus YBR136W, strain MEC1, hits give low values 0.963 | S. cerevisiae deletion strains, locus YBR160W, strain CDC28, hits give low values 0.965 | S. cerevisiae deletion strains, locus YDL017W, strain CDC7, hits give low values 0.974 | S. cerevisiae deletion strains, locus YDL028C, strain MPS1, hits give low values 0.968 | [6] 0.951 | S. cerevisiae deletion strains, locus YDL108W, strain KIN28, hits give low values 0.969 | S. cerevisiae deletion strains, locus YDL132W, strain cdc53, hits give low values 0.964 | S. cerevisiae deletion strains, locus YDR052C, strain DBF4, hits give low values 0.95 | S. cerevisiae deletion strains, locus YDR054C, strain cdc34, hits give low values 0.963 | S. cerevisiae deletion strains, locus YDR226W, strain ADK1, hits give low values 0.96 | S. cerevisiae deletion strains, locus YFL009W, strain cdc4, hits give low values 0.968 | S. cerevisiae deletion strains, locus YFL029C, strain CAK1, hits give low values 0.959 | S. cerevisiae deletion strains, locus YFR003C, strain YPI1, hits give low values 0.975 | S. cerevisiae deletion strains, locus YFR028C, strain CDC14, hits give low values 0.965 | S. cerevisiae deletion strains, locus YIL147C, strain SLN1, hits give low values 0.969 | S. cerevisiae deletion strains, locus YJL128C, strain PBS2, hits give low values 0.864 | S. cerevisiae deletion strains, locus YJR016C, strain ILV3, hits give low values 0.947 | S. cerevisiae deletion strains, locus YKL193C, strain SDS22, hits give low values 0.968 | S. cerevisiae deletion strains, locus YMR001C, strain CDC5, hits give low values 0.972 | S. cerevisiae deletion strains, locus YMR277W, strain FCP1, hits give low values 0.977 | S. cerevisiae deletion strains, locus YNL006W, strain LST8, hits give low values 0.968 | S. cerevisiae deletion strains, locus YNL161W, strain CBK1, hits give low values 0.974 | S. cerevisiae deletion strains, locus YNL207W, strain RIO2, hits give low values 0.969 | S. cerevisiae deletion strains, locus YNL222W, strain SSU72, hits give low values 0.966 | S. cerevisiae deletion strains, locus YOL078W, strain AVO1, hits give low values 0.97 | S. cerevisiae deletion strains, locus YOR329C, strain SCD5, hits give low values 0.978 | S. cerevisiae deletion strains, locus YPL209C, strain IPL1, hits give low values 0.977 | S. cerevisiae deletion strains, locus YPR025C, strain CCL1, hits give low values 0.963 | S. cerevisiae deletion strains, locus YPR106W, strain ISR1, hits give low values 0.967 | S. cerevisiae deletion strains, locus YPR111W, strain DBF20, hits give low values 0.963 | S. cerevisiae deletion strains, strain NNK1, hits give low values 0.979 | S. cerevisiae deletion strains, strain TSCII, hits give low values 0.966
